Hits are enriched below; roughly 1.1% of the tested compounds scored in any of these assays.
Mtb bLac sens: beta-lactam sensitization of Mtb H37Rv; M. tuberculosis H37Rv growth with meropenem, percent inhibition; inhibition, % at 25 µM; hit rate 0.27% among 330,000; call rule not given here;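 also: growth measured after seven days incubation then overnight dye step; 0% = bacteria only wells and 100% = bacteria with antibiotic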
Mtb UGM inh: blocks M. tuberculosis UGM enzyme | AID 504406 | inhibition, % at 10 µM | hit rate 0.06% among 320,000 | P9WIQ1 | purified UGM, fluorescence polarization probe displacement; in the data active = inhibition above about 10%, passing the limit was not always enough
RecA intein inh: Mtb RecA intein splicing inhibition; AID 2221; cell-free RecA intein splicing, fluorescence; hit rate 0.75% among 290,000; inhibition, % (test concentration not listed); in the data active = inhibition above about 30%;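 also: 0% = vehicle wells and 100% = reference inhibitor control wells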
PriA SSB inh: K. pneumoniae PriA-SSBct interaction inhibition | AlphaScreen SSBct-PriA binding, biotinylated peptide | inhibition, % at 33 µM | hit rate 0.6% among 430,000; in the data active = inhibition mostly above about 37%, no sharp cut-off; inactive = mostly below about 20%;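 also: plate controls were negative control peptide for no effect and reference peptide for full effect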
Rv3671c inh: inhibits the M. tuberculosis serine protease Rv3671c. P9WHR9. inhibition, % at 5.96 µM. hit rate 0.048% among 320,000; in the data active = inhibition above about 38%;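 also: extracellular domain of Rv3671c used as enzyme; 0% = enzyme with DMSO and 100% = no enzyme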
Target sequence (P9WHR9 whole entry, looked up, the tested form may be a part): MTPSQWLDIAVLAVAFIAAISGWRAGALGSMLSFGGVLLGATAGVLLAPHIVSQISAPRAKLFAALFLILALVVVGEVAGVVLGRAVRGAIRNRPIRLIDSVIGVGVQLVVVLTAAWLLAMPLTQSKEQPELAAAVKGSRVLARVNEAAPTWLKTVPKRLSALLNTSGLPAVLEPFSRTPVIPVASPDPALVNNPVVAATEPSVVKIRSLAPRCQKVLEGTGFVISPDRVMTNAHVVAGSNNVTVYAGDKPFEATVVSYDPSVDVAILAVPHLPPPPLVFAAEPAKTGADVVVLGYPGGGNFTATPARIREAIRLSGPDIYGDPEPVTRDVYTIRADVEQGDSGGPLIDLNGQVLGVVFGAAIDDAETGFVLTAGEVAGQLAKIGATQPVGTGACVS
The depositor's hits bear a star; ? = inconclusive; nt = no result shown; + = active, no number; ! = repeats disagree.

SMILES	Mtb bLac sens	Mtb UGM inh	RecA intein inh	PriA SSB inh	Rv3671c inh
N#Cc1nc(-c2ccccc2Cl)oc1N1CCCCC1	21	-2	1	48*	4
O=C(Nc1cccc(-c2ccn[nH]2)c1)c1ccc(-n2cncn2)nn1	nt	nt	nt	-9	nt
Cc1n[nH]c(=O)nc1NN=Cc1cccs1	nt	nt	nt	59*	nt
CN(C)CCN(C(=O)c1ccc(S(=O)(=O)N2CCCC2)cc1)c1nc2c(Cl)cccc2s1	nt	nt	nt	1	nt
COc1ccc(C)cc1S(=O)(=O)NCCc1ccc2c(c1)CCCN2C	nt	nt	nt	65*	nt
Cc1cc(N=Nc2ccccc2C)ccc1N	85	0	7	81*	11
O=C(CCCN1C(=O)/C(=C\c2cccs2)SC1=S)Nc1ccc(O)cc1C(=O)O	9	2	32*	-3	-10
Cc1ccc(-c2cc3c(nn2)-c2ccccc2C3=O)cc1	59	2	12	5	5
O=c1[nH]c(=O)n(C2CCCCCC2)c(O)c1C=NCc1ccc(F)cc1	2	-1	4	3	0
Cc1noc(C2CCCN2C(=O)NCCCc2ccccc2)n1 (stereo unspecified)	nt	nt	nt	54*	nt
CC(C)(C)NC(=O)CSc1ncnc2c1nnn2Cc1ccccc1Cl	61	1	61*	-13	5
CCCN1CCCc2cc(CCNS(=O)(=O)c3ccc(F)cc3C)ccc21	nt	nt	nt	51*	nt
Cn1c(=O)c(N)c2c3c(c(Br)ccc31)C(=O)c1ccccc1-2	26	15*	-8	42*	20
CCCN1CCCc2cc(CCNS(=O)(=O)c3cc(C)c(OC)c(C)c3)ccc21	nt	nt	nt	63	nt
COc1cc2c3nnc(-c4ccccc4)c-3cn(Cc3ccccc3F)c2cc1OC	12	11*	-56	10	0
O=C(c1cccc(F)c1)N1CCN(c2cc(N3CCCCC3)c(F)cc2[N+](=O)[O-])CC1	?	-1	17	42*	8
Cc1cc(C)n(C(=O)CCCN(C)S(=O)(=O)c2ccc3c(c2)C(=O)c2ccccc2C3=O)n1	nt	nt	nt	11	nt
O=C(CCCSc1ccc(F)cc1)Nc1nc(-c2ccc3c(c2)OCO3)cs1	nt	nt	nt	6	nt
[O-]/C(=C(\C(=S)Nc1ccccc1F)[n+]1ccccc1)c1ccc(OC(F)F)cc1	2	0	1	nt	-7
O=C(CSc1ncnc2c1nnn2Cc1ccc(Cl)cc1)NCc1ccccc1Cl	nt	nt	nt	-16	nt
O=C(Nc1ccccc1-c1cn2ccsc2n1)c1ccc(Cn2ccnc2)cc1	nt	nt	nt	39*	nt
O=C(CCN1C(=O)c2ccccc2S1(=O)=O)Nc1nc2ccccc2s1	nt	nt	nt	3	nt
COC(=O)CCC(=O)OC1(C)C(=O)C2=CN(CCCCO)C(c3ccc(OC)cc3)=CC2=C(Br)C1=O (stereo unspecified)	16	3	48*	nt	-22
Cc1ccc(S(=O)(=O)n2ccn(C(=O)c3ccccc3Br)c2=O)cc1	nt	nt	nt	4	nt
CCOC(=O)c1c(NC(=O)c2noc(C)c2[N+](=O)[O-])sc(C(C)=O)c1C	-5	2	-2	59*	-5
SMILES	Mtb bLac sens	Mtb UGM inh	RecA intein inh	PriA SSB inh	Rv3671c inh
CCOc1cccc(C2C(C(=O)c3ccc(C)o3)=C(O)C(=O)N2c2nccs2)c1 (stereo unspecified)	-7	16*	-10	-11	6
Cc1oc2c(c1C(=O)O)C(=O)c1ccccc1C2=O	-2	-1	68*	6	-54
CNC(=O)c1ccsc1NC(=O)c1ccccc1	-8	7	1	-360	3
CCOc1cccc2cc(-c3nnc(NC(=O)c4cccc(N5C(=O)CCC5=O)c4)o3)oc12	nt	nt	nt	-4	nt
CN1CCN(NC(=O)c2ccc3nccnc3c2)CC1	nt	nt	nt	-26	nt
COc1cccc(-c2ccc(=O)n(CCCC(=O)NC3CCCC3)n2)c1	nt	nt	nt	-7	nt
CN1CCN(Cc2ccc(Sc3ccc(Cl)cc3)c([N+](=O)[O-])c2)CC1	-6	-3	4	7	4
FC(F)(F)CNc1cccnc1	nt	nt	nt	-2	nt
CCCN1CCCc2cc(CCNC(=O)CC)ccc21	nt	nt	nt	52	nt
CC(CC(=O)Nc1ccc(N(C)C)cc1)=NNC(=O)c1ccccc1F	nt	nt	nt	22	nt
CSCC[C@](C)(O)CNC(=O)COc1ccc(C(C)(C)C)cc1	nt	nt	nt	-4	nt
O=c1cc(-c2ccccc2Cl)oc2ccc([N+](=O)[O-])c(O)c12	95	2	2	-4	0
CCOC(=O)N1CCC2(CC1)C(C#N)=C(N)Oc1n[nH]c(CSc3ccc(C)cc3)c12	-2	1	51*	-8	5
CCCS(=O)(=O)c1nnnn1-c1cccc(OC)c1	101	0	91*	-3	4
O=S1(=O)N=C(NN=Cc2cccs2)c2ccccc21	nt	nt	nt	55*	nt
CCC(C(=O)N1CCN(c2ccc(-c3ccccn3)nn2)CC1)c1ccccc1 (stereo unspecified)	nt	nt	nt	80*	nt
O=C(Nc1ccc(OCC(=O)N2CCOCC2)cc1)c1ccccc1F	-8	0	3	-9	1
Cc1cc2cc(CNC(=S)NC3CCCCC3)ccc2n1C	-1	-1	nt	59*	9
Cc1c(C(c2cccc([N+](=O)[O-])c2O)c2c(C)n(C)n(-c3ccccc3)c2=O)c(=O)n(-c2ccccc2)n1C	?	1	-4	-10	0
COC(CNC(=O)c1ccc(N2CCc3ccccc32)c([N+](=O)[O-])c1)OC	0	0	3	48*	2
Cc1onc(-c2c(F)cccc2Cl)c1C(=O)NCc1ccc2c(c1)OCO2	-11	-2	-1	5	3
CN1CCc2c(sc3c2C(=O)NC(c2cccs2)N3)C1 (stereo unspecified)	3	2	-44	-6	-15
Cn1c(=O)c(NC2CCCCC2)c2c3c(cccc31)C(=O)c1ccccc1-2	nt	nt	nt	-6	nt
O=C(NN1C(=O)/C(=C/c2cc([N+](=O)[O-])ccc2O)SC1=S)c1ccccc1O	28	2	-4	nt	52*
COc1ccc(Nc2ccc(C(F)(F)F)cc2[N+](=O)[O-])cn1	5	1	2	46*	0
SMILES	Mtb bLac sens	Mtb UGM inh	RecA intein inh	PriA SSB inh	Rv3671c inh
CCNc1cc(NCCNC(=O)c2ccc(F)cc2F)nc(C)n1	nt	nt	nt	-11	nt
NNc1nc(-c2ccccc2)cc(-c2ccccc2O)n1	92	1	5	40*	-2
CCc1ccc(S(=O)(=O)N=C2C=C(Nc3ccc(O)cc3)C(=O)c3ccccc32)cc1	nt	nt	nt	95*	nt
CCN(CC)c1ccc2cc3ccc(N)cc3[n+](-c3ccccc3)c2c1	nt	nt	nt	117*	nt
O=C(NNC(=O)c1ccc([N+](=O)[O-])o1)c1ccccc1	100	-1	39*	-4	7
N#Cc1nc(COc2ccccc2F)oc1NCCc1ccccc1	2	1	7	43*	1
CCCCS/C(=C(/C#N)C(N)=O)c1cc2c([nH]1)CCCC2	1	1	36*	-13	-7
CCc1ccc2c(c1)C(NC(C)=O)C(=O)N2CC (stereo unspecified)	-4	1	1	-10	-3
N#CC1=C2N=C(N)c3c(sc4c3CCCCC4)N2C2=C(C(=O)CCC2)C1c1ccccc1 (stereo unspecified)	3	-2	2	44*	2
CC(C)(C)c1ccc(S(=O)(=O)NCC2(O)CCOCC2)cc1	nt	nt	nt	-1	nt
COCC(C)(O)CNS(=O)(=O)CC12CCC(CC1=O)C2(C)C (stereo unspecified)	nt	nt	nt	-7	nt
Cc1ccc(-c2nc(-c3ccccc3)no2)c(Cl)c1	4	-1	6	104*	-3
O=c1c2ccccc2nc2n1CCS2(=O)=O	96	3	39*	-15	4
O=C(NN=Cc1cccc2ccccc12)c1ccncc1	nt	nt	nt	0	nt
O=CN1CCN(C(=O)c2cccc([N+](=O)[O-])c2)CC1	-7	-3	-3	-1	7
CCc1cccc(C)c1NC(=S)NCc1ccccc1	10	0	0	-9	-9
Cc1cc(NC(=O)CSc2nccn2-c2cccc(C)c2C)no1	-10	0	2	-1	2

Screening results as filed in PubChem.
